# Results reported in PubChem BioAssay (NCI).
# Values joined by “and” are separate entries in the source; they are usually repeats but may differ in a detail not shown here. Equal values may be shown once. Compounds without any hit were thinned out: in the full panel of roughly 83,000, 20% have a hit.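 Plates (96-well) were seeded with cells, treated with compound at one concentration, and incubated for 48 hours before percent growth was determined.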 Active and inactive are the calls of the source. How the source made its calls: active means growth percent below 10; inactive means the rest.
# Assays:
# Test in all cases: NCI-60 one-dose screen, 48 h (100 = growth as untreated, 0 = no growth, -100 = all killed)
# BT-549 breast = settings: 10 µM unless noted
# MDA-MB-435 melanoma = settings: 10 µM unless noted
# SW-620 colon = settings: 10 µM unless noted
# MCF7 breast = system: MCF7 breast
# HCT-116 colon = settings: 10 µM unless noted
# HCC-2998 colon = settings: 10 µM unless noted
# KM12 colon = settings: 10 µM unless noted
SMILES,growth (BT-549 breast),growth (MDA-MB-435 melanoma),growth (SW-620 colon),growth (MCF7 breast; 10 µM unless noted),growth (HCT-116 colon),growth (HCC-2998 colon),growth (KM12 colon),growth (MCF7 breast; 10 µM),growth (MCF7 breast; 100 µM)
Cc1c(O)c(O)cc2c3c(oc12)CC(c1ccc2c(c1)OCO2)CC3=O (stereo not given),74.6% (inactive),105% (inactive),81.7% (inactive),73.6% (inactive),90.2% (inactive),101% (inactive),90.9% (inactive),–,–
Cc1nc2sc(C(=O)Nc3cccc4ccccc34)c(N)c2cc1C(=O)/C=C/c1ccccc1,-31.1% (active),1.56% (active),-8.3% (active),4.27% (active),-52.8% (active),-85.4% (active),-43.7% (active),–,–
Cc1ccc(-c2nc3nc(-c4ccccc4)nc(N4CCN(S(=O)(=O)c5ccccc5)CC4)c3o2)cc1,64.5% (inactive),95.7% (inactive),92.9% (inactive),92.7% (inactive),65.2% (inactive),102% (inactive),104% (inactive),–,–
O=C(/C=C/c1ccc(Cl)s1)c1ccc(Cl)s1,103% (inactive),87.8% (inactive),99.7% (inactive) and 95.2% (inactive),59.3% (inactive) and 60.5% (inactive),68.2% (inactive) and 85.8% (inactive),98.8% (inactive) and 102% (inactive),89% (inactive) and 95.9% (inactive),–,–
COc1ccc(/C=C/C(=O)c2cc3c(N)c(C(=O)Nc4ccccc4Cl)sc3nc2C)cc1,59% (inactive),-61.6% (active),48.1% (inactive),17.2% (inactive),59% (inactive),51.3% (inactive),51.6% (inactive),–,–
O=C1/C(=C/c2ccc(-c3ccccc3C(F)(F)F)o2)SC(=S)N1CCc1ccc(O)cc1,61.7% (inactive),-14.4% (active),32.1% (inactive),27.7% (inactive),33.9% (inactive),81.1% (inactive),28.2% (inactive),–,–
O=C1CCCCN1CCCCC#Cc1cccc(C#Cc2cccnc2)c1,265% (inactive),84.6% (inactive),101% (inactive),101% (inactive),141% (inactive) and 39.7% (inactive),77.2% (inactive),–,–,–
O=C1C(=C(O)c2ccccc2)C(=O)c2ccccc21,95.7% (inactive),103% (inactive),111% (inactive),102% (inactive),–,109% (inactive),104% (inactive),–,–
CC(=O)Nc1c(I)c(NC(C)=O)c(I)c(C(=O)O)c1I,101% (inactive) and 97.9% (inactive),101% (inactive) and 102% (inactive),102% (inactive) and 117% (inactive),98.6% (inactive) and 96.9% (inactive),110% (inactive) and 93% (inactive),106% (inactive),104% (inactive) and 123% (inactive),–,–
COc1ccc(C/C(C)=C(/c2ccc(OCCN3CCCCCC3)cc2)c2ccc(OC(=O)c3ccccc3)cc2)cc1,106% (inactive),104% (inactive),98.4% (inactive),60.5% (inactive),93.3% (inactive),105% (inactive),120% (inactive),–,–
COc1ccc(-c2nnc3n(C)c(=O)c4ccccc4n23)cc1O,41.4% (inactive),-40.8% (active),23.9% (inactive),18.2% (inactive),13.1% (inactive),33.7% (inactive),24.2% (inactive),–,–
O=[N+]([O-])c1cc(C(F)(F)F)ccc1Sc1ccc(C(F)(F)F)cc1[N+](=O)[O-],79.3% (inactive),21.3% (inactive),20.6% (inactive),67.7% (inactive),10.7% (inactive),99.4% (inactive),65.8% (inactive),–,–
Nc1ncc(-c2ccc3ncnc(N4CCc5ccc(Cl)cc54)c3c2)cc1C(F)(F)F,-2.6% (active),13.7% (inactive),34.8% (inactive),7.34% (active),23.3% (inactive),22.3% (inactive),13.4% (inactive),–,–
Cc1ccc(S(=O)(=O)Nc2cc(Sc3ccccc3)c(O)c3ccccc23)cc1,97.1% (inactive),-95.4% (active),108% (inactive),64.1% (inactive),58.9% (inactive),106% (inactive),86.4% (inactive),–,–
Nc1ncnc2c1C(c1ccc([N+](=O)[O-])cc1)c1sc3c(F)cccc3c1O2 (stereo not given),111% (inactive),101% (inactive),–,21.9% (inactive),101% (inactive),115% (inactive),92.8% (inactive),–,–
Nc1[nH]nc(Nc2ccccc2)c1-c1nc2ccccc2s1,38.1% (inactive),22.8% (inactive),15.5% (inactive),12.4% (inactive),3.73% (active),18.3% (inactive),15.6% (inactive),–,–
CCCCC1COc2cccc3c2N1C=C/C3=C\C(=O)N(C)c1cccc(Cl)c1 (stereo not given),107% (inactive),101% (inactive),102% (inactive),104% (inactive),91.2% (inactive),111% (inactive),–,–,–
COc1ccc2c(c1)c(C(=O)c1nc(-c3cn(C)c4ccccc34)no1)cn2C,98% (inactive),76.7% (inactive),87% (inactive),24% (inactive),99.5% (inactive),95.3% (inactive),81% (inactive),–,–
CC(Sc1ccccc1)C(=O)O (stereo not given),96.5% (inactive),96.5% (inactive),102% (inactive),99.5% (inactive),–,120% (inactive),107% (inactive),–,–
CC(C)(C)CC(N)=O,75.3% (inactive),109% (inactive),102% (inactive),–,93.6% (inactive),106% (inactive),109% (inactive),85.9% (inactive),85.2% (inactive) and 8.62% (active)
CC/C=C\C/C=C\C[C@H](O)C/C=C1/C(=O)C=C[C@@H]1C/C=C\CCCC(=O)OC,-14.9% (active),-16.4% (active),-46.3% (active),2.32% (active),-63.8% (active),-83.9% (active),-71.6% (active),–,–
N#CC1=C(N)Oc2c(sc3c(Br)cccc23)C1c1ccccn1 (stereo not given),31.4% (inactive),77.4% (inactive),34.8% (inactive),18.8% (inactive),27.9% (inactive),72.9% (inactive),34.9% (inactive),–,–
